{"source": "PubChem BioAssay"}
{"test": "probe aWnt5a binding to arrayed compounds – biochemical, biotinylated probe, 635/667 nm fluorescence, primary screen (AID 1113);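 note: score merges 667 nm fluorescence intensity with signal-to-noise per printed feature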", "conditions": "small-molecule microarray, higher = more signal"}
{"smiles": "COCCOC(=O)N1C(=O)[C@@]2(c3cc(C#CCC(C(=O)OC)C(=O)OC)ccc31)[C@H](C(=O)Nc1nc3ccccc3s1)[C@H]1C(=O)O[C@H](c3ccccc3)[C@H](c3ccccc3)N1[C@@H]2c1ccc(O)cc1", "composite z-score": -0.0044}
{"smiles": "COc1ccc(C(O)C2C=CC3C(=O)N(c4ccccc4)C(=O)C3N2Nc2ccc([N+](=O)[O-])cc2)c2ccccc12", "note": "(stereo not given)", "composite z-score": 0.062}
{"smiles": "COc1ccc(C(=O)Nc2ccc3c(c2)[C@@]2(O[C@H](CCO)[C@@H]([Si](C)(C)c4ccc(OC)cc4)[C@@H]2C)C(=O)N3Cc2ccccc2)cc1", "composite z-score": -0.0599}
{"smiles": "[N-]=[N+]=Nc1ccccc1[C@@H]1OC(c2ccc(OCCCO)cc2)=N[C@]1(CCS(=O)(=O)c1ccccc1)C(=O)NCC(O)CO", "note": "(stereo not given in full)", "composite z-score": -0.0977}
{"smiles": "COC(=O)[C@@]1(Cc2ccccc2)[C@H]2c3cc(C(=O)N(C)C)n(Cc4ccc(S(C)(=O)=O)cc4)c3C[C@H]2CN1C(=O)c1ccccc1", "composite z-score": 0.0613}
